High-throughput results from PubChem BioAssay.
14-3-3 Bad PPI: disrupts binding of bovine 14-3-3 zeta to phospho-Bad peptide | AID 781 | TR-FRET 14-3-3zeta/Dy647-pBad peptide displacement, 1 h | 0.71% of 220,000 active | inhibition, % at 21.7 µM;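 active means inhibition above about 70%, limit read from the data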;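 further: 0% = full 14-3-3 plus peptide FRET controls and 100% = background without 14-3-3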
Target sequence (P63103 whole entry, looked up): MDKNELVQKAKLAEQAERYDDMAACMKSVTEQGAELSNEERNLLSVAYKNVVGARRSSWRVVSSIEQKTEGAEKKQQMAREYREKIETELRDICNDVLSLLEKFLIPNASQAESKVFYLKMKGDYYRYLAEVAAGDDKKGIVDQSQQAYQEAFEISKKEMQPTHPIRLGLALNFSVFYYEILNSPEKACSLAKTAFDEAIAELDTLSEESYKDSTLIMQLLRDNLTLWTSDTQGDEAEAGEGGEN
eIF4E-4G inh: inhibitors of eIF4E and eIF4G interaction in translation initiation; P63073+Q04637; 0.37% of 220,000 active; inhibition, % at 21.7 µM; TR-FRET eIF4E-eIF4GI(517-606) binding, 2 h; AID 782;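 further: 0% = full FRET control wells and 100% = background wells lacking eIF4GI fragment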
Mcl1-Bid inh: Mcl-1/Bid interaction inhibition | Q07820 | TR-FRET Mcl-1/Bid-Dy647 peptide binding, 1536-well | inhibition, % at 21.7 µM | 0.97% of 220,000 active | AID 1021;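 active means compounds that cut the binding signal by more than half at the single screening dose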;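 further: His-tagged Mcl-1 with europium anti-His antibody binding Bid BH3 peptide; 0% = Mcl-1 plus peptide wells and 100% = peptide-only wells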
Target sequence (Q07820 whole entry, looked up): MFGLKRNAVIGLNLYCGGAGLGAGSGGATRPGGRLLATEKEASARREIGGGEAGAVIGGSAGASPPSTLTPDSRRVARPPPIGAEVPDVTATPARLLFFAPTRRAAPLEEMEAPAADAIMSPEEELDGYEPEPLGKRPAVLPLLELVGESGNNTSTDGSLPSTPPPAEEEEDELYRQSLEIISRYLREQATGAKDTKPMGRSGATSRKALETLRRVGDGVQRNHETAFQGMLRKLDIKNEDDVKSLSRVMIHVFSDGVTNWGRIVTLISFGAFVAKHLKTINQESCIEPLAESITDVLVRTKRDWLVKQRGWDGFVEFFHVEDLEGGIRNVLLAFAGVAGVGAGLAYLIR
Bim-Mcl-1: human Bim-Mcl-1 interaction inhibition. Q07820. Bead-based flow cytometry, Bim peptide-Mcl-1 binding. inhibition, % at 10 µM. 0.1% of 190,000 active. AID 1009; in the data active means inhibition above about 40%;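 further: 0% = no compound tracer wells and 100% = peptide blocker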
Mcl1 Noxa PPI: Mcl-1/Noxa interaction inhibition; TR-FRET Mcl-1/Noxa peptide binding, 2 h; inhibition, % at 21.7 µM; 1.5% of 220,000 active;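 active means compounds that cut the protein-peptide binding signal by more than 50% relative to plate controls in a single-dose test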;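 further: His-tagged Mcl-1 with rhodamine Noxa BH3 peptide and terbium anti-His antibody; 0% = Mcl-1 plus Noxa peptide wells and 100% = peptide-only wells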
NCF1 inh: blocks human p47phox regulatory protein of NADPH oxidases | P14598 | p47phox/p22phox peptide binding, fluorescence polarization, 2 h | inhibition, % at 24.7 µM | 0.53% of 220,000 active;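 further: 0% = p47phox with labelled peptide and 100% = labelled peptide alone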
An asterisk follows results filed as active; / = no result shown; + = active, no number; [ ] = remark or other dose. In the library only some 3.3% were active in any assay of this set; here they are far more common.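 How the source made its calls, unless noted: active means inhibition above about 30% (limit read from the data); inactive means the rest.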

SMILES	14-3-3 Bad PPI	eIF4E-4G inh	Mcl1-Bid inh	Bim-Mcl-1	Mcl1 Noxa PPI	NCF1 inh
Cc1cc(C(=O)O)cc(Br)c1N	-0.1	0.7	-11.9	1.0	2.4	-2.2
C=CCn1c(SCC(=O)Nc2ccc(-c3nc4ccc(C)cc4s3)cc2)nnc1-c1ccccc1	91.9*[fluorescence artefact?]	32.8*[fluorescence artefact?]	65.5*	-1.0	70.0*	12.9
COc1cc(/C=C/C(=O)OCC(=O)Nc2ccc([N+](=O)[O-])cc2)ccc1O	-3.9	5.2	-23.9	/	26.4	-2.3
O=C(CCNc1ccc(Cc2ccncc2)cc1)c1ccc([N+](=O)[O-])cc1	-7.6	-2.9	-35.8	-1.0	10.1	0.2
Cc1ccc(C(=O)C2=C(O)C(=O)N(Cc3ccccc3)C2c2cccnc2)o1 (centres undefined)	37.2	5.7	-11.3	-4.0	7.5	55.4*
Cc1ccc(-c2cc(-c3ccc(Cl)cc3)c(C#N)c(N)n2)o1	-6.8	72.3*[fluorescence artefact?]	23.1	-1.0	72.1*	0.7
O=C(c1ccccc1)c1ccc(OCCOCCN2CCN(Cc3ccccc3)CC2)cc1	57.7	3.9	28.6	-1.0	11.0	13.7
CCOc1ccc(-n2c(=O)c3sccc3n(Cc3cccc([N+](=O)[O-])c3)c2=O)cc1	-1.0	0.1	-3.5	3.0	9.4	1.6
COCCn1nnnc1C(c1ccc(O)c(OC)c1)N1CCc2ccccc2C1 (centres undefined)	45.2	12.4	-10.1	-1.0	76.8*	11.9
C=CCNc1nc(-c2cc3ccccc3o2)cs1	12.2	-1.6	54.9*	0.0	18.5	-9.3
O=c1oc2ccccc2cc1-c1csc(Nc2nc3c(F)cccc3s2)n1	26.9	18.4	33.5	-4.0	69.8*	-55.6
Cc1ccc(Nc2nc(N/N=C\c3ccc4c(c3)OCO4)nc(N3CCOCC3)n2)cc1	3.1	-1.1	-38.6	0.0	16.7	-4.1
CC12CN3CC(C)(CN(C1)C3c1ccccc1)C2O (centres undefined)	-5.2	1.1	2.6	-2.0	8.7	-4.5
CCN(CC)c1ccc(NC(=O)Cn2c(C(C)NC(=O)c3ccc(C)cc3)nc3ccccc32)cc1 (centres undefined)	94.7*	19.3	89.7*	4.0	32.4	/
CC(=O)N(CCC1(C(C)C)CCOC(C)(C)C1)C(C)c1cccs1 (centres undefined)	3.4	3.8	-14.5	/	16.4	-8.0
CC(=O)NC(Cc1c[nH]c2ccccc12)C(=O)N/N=C/c1ccccc1 (centres undefined)	-8.7	2.2	-28.2	-5.0	3.8	-7.6
COc1ccc(/C=N/n2c(=O)[nH]c3c([nH]c4ccc(Br)cc43)c2=O)cc1CN1CCOCC1	40.5	-35.1	9.6	-3.0	54.1*	-8.1
Cn1c(CSCc2ccc(Cl)cc2)nnc1SCC(=O)Nc1nc2ccccc2s1	-6.3	-33.4	62.0*	-1.0	0.6	-12.4
CCNC(=O)/C(C#N)=C/c1c(N(Cc2ccccc2)Cc2ccccc2)nc2ccccn2c1=O	5.1	-1.7	11.2	-4.0	27.8	-30.0
CN1C[C@@H]2C(c3ccc(C(F)(F)F)cc3)C3(c4cccnc4)CC2(C3)[C@H]1c1ccccc1 (some centres undefined)	-4.1	-0.4	-81.4	/	2.7	-16.9
CCCCCSc1nnc2c(n1)OC(c1cccn1C)N(C(C)=O)c1ccccc1-2 (centres undefined)	-9.7	-3.0	97.6*	0.0	6.5	-5.6
CCOC(=O)N1CCC(N2CCN(S(=O)(=O)c3ccc(C)cc3)CC2)CC1	63.7	-0.2	30.6	-1.0	8.1	7.9
O=C(c1ccccc1)c1ccc2nc(-c3ccco3)c(-c3ccco3)nc2c1	15.2	24.4	17.3	18.0	99.1*	-8.1
CCOc1ncccc1C(=O)Nc1nc(SC)ns1	-0.7	5.0	-23.5	-1.0	1.9	-8.9
CCNC(=O)NC(=O)C(C)OC(=O)C1CCN(S(=O)(=O)c2ccccc2C(=O)OC)CC1 (centres undefined)	4.0	2.7	-2.9	2.0	7.0	-3.6
SMILES	14-3-3 Bad PPI	eIF4E-4G inh	Mcl1-Bid inh	Bim-Mcl-1	Mcl1 Noxa PPI	NCF1 inh
C/C=C\C=C/C(=O)Nc1cccc(C2=NOC3(C2)C[C@@H](C(N)=O)N(C(=O)c2ccc(Cl)cc2)C3)c1 (some centres undefined)	2.6	4.1	27.7	/	37.5	-5.2
CCCCCCCCCC[n+]1cccc2c3ccccc3ccc21	5.1	6.2	20.9	-2.0	42.1	50.0*
O=C1CSc2ccc(C(=O)Nc3cccc(S(=O)(=O)Nc4ccc(Br)cc4)c3)cc2N1	7.6	0.7	8.2	-4.0	19.0	-25.9
Cc1ccccc1CCN(C(=O)Cn1nnc2ccccc21)C(C(=O)NCC1CCCO1)c1nc2ccccc2n1C (centres undefined)	2.2	-3.1	17.2	-4.0	0.3	45.1*
CCC(C(=O)Nc1cc(Cl)ccc1OC)c1ccccc1 (centres undefined)	2.6	10.1	3.8	-1.0	-0.9	12.0
COc1ccc(C)cc1NC(=O)c1nnn(Cc2cccc(C(F)(F)F)c2)c1N	-10.4	-2.4	-7.0	-4.0	-11.8	-1.7
Cc1ccc(NC(=O)c2noc(C(C)C)c2[N+](=O)[O-])cc1	2.7	3.4	-15.5	-5.0	7.5	-0.5
S=C(NCc1ccco1)N1CCC(c2nc3ccccc3o2)CC1	-8.8	-0.1	-30.9	-5.0	9.0	-9.6
CCn1c(N)c(C(=O)NCC2CCCO2)sc1=S (centres undefined)	10.1	13.8	-20.7	-14.0	4.6	1.6
C=CCN1C=C/C(=C\C=C(C#N)C#N)c2ccccc21	-9.8	-3.5	-42.7	5.0	22.3	82.6*
CCc1cc2c(NCc3ccco3)ncnc2s1	87.2*	7.3	15.6	0.0	31.4	-14.9
O=C1C=CC(=O)N1c1ccc(Sc2ccc([N+](=O)[O-])cc2)cc1	23.2	14.3	39.7	/	72.9*	-6.3
Cc1cc(C)nc(NC(=O)CSc2nc3ccccc3o2)n1	-10.3	3.0	-9.3	0.0	18.4	42.5*
O=C(Nc1cccnc1)c1ccc(S(=O)(=O)c2ccc(Cl)cc2)cc1	85.3*	0.5	-19.4	0.0	6.9	-13.3
O=C(CCN1C(=O)C2C3C=CC(C3)C2C1=O)Nc1ccccn1 (centres undefined)	13.2	46.9*	-8.3	-4.0	1.0	-6.2
Cc1nc(NC(=O)c2ccccc2)sc1-c1csc(Nc2cccc(F)c2)n1	70.6*	-19.7	-51.0	-4.0	55.5*	-30.2
O=C(Nc1ccc2nc(-c3cccs3)[nH]c2c1)c1cccs1	0.9	-8.2	-1.7	7.0	18.2	-11.1
Cc1cc(C)c(OCC(=O)Nc2ccccc2N2CCOCC2)c(C)c1	-9.0	5.3	-28.8	-1.0	-3.5	41.4*
O=C(Cn1[nH]c(=O)c2ccccc2c1=O)OCC(=O)N1CCc2ccccc2C1	-9.0	-8.3	83.0*	0.0	2.9	5.5
NS(=O)(=O)c1ccc(NC(=O)COC(=O)COc2ccc(Br)cc2)cc1	-2.6	3.5	-28.1	/	-2.7	-11.5
